This is one part of the list. A number with no mark means an inactive call. Activity calls are given as the source filed them.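 How the source made its calls, unless noted: active means inhibition above the mean over all tested compounds plus 3 SD, which no compound reached; inactive means the rest.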
Experiments:
[1] = test system: HIV-1 integrase (multimerization); assay: stimulation of HIV-1 integrase oligomerization – biochemical, TR-FRET, counter-screen for LEDGF/p75 integration inhibitor project (AID 1053131; in the data active means activation above about 8.9%); settings: TR-FRET HIV-1 integrase multimerization, at 7.7 µM, active compounds read high
[2] = compounds disturbing TR-FRET signal readout – biochemical, HIV-1 IN multimerization, artefact control for LEDGF/p75-dependent integration inhibitor project, confirmation (AID 1053135); settings: TR-FRET optical interference counterscreen, at 7.7 µM, active compounds read high;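 further: 0% = integrase with antibodies and DMSO and 100% = antibodies without integrase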
[3] = test system: HIV-1 integrase / human LEDGF/p75 complex; assay: blockers of LEDGF/p75-dependent integrase activity – biochemical, TR-FRET, confirmation (AID 1053136; in the data active means inhibition above about 14%); settings: TR-FRET LEDGF/p75-dependent HIV-1 integration, at 3.7 µM, active compounds read high

SMILES	activation [1]	inhibition [2]	inhibition [3]
COCCn1nnnc1C(c1cc2ccc(OC)cc2[nH]c1=O)N1CCc2ccccc2C1 (stereo unspecified)	0.07%	-0.28%	0.92%
C=CCn1c2ccccc2c2nnc(SCc3[nH]c(=O)[nH]c3C(=O)CCCCC(=O)OCC)nc21	-0.48%	2.45%	24% (active)
COc1ccc(C(=O)/C=C/c2ccc(-c3ccccc3)cc2)cc1CSCC(=O)O	-1.35%	6.82%	21.8% (active)
Cc1cc(C)c2nc(-c3ccco3)cc(C(=O)O)c2c1	2.58%	-12.9%	63.6% (active)
COc1ccc(C2CC(c3cccs3)=NN2C(=O)COC(=O)c2cc3ccccc3cc2O)cc1OC (stereo unspecified)	-0.23%	1.12%	-6.48%
CCN(CC)CCOc1ccc2c(c1)C(=NNC(=O)c1ccccn1)c1cc(OCCN(CC)CC)ccc1-2	2.34%	-8.61%	6.51%
CN(C)c1ccc(C(CC(=O)O)C(=O)O)cc1 (stereo unspecified)	3.35%	-16.9%	0.73%
COc1ccc(S(=O)(=O)N2CCCCC2)cc1C(=O)NC1CCS(=O)(=O)C1 (stereo unspecified)	-2.17%	10.9%	-3.25%
Cc1cc(=O)n2[nH]c(-c3sccc3-n3c(C)ccc3C)cc2n1	4.52%	-16.3%	1.35%
Cc1sc2nc(SCC(=O)c3ccc(O)c(O)c3)n(Cc3ccco3)c(=O)c2c1C	8.33%	-41.9%	39.2% (active)
O=C(Nc1nnc(-c2ccco2)o1)c1ccc(S(=O)(=O)N2CCOCC2)cc1	0.8%	-4.01%	-5.04%
Cn1c(SCc2nc3ccccc3s2)nnc1-c1ccc2c(c1)OCO2	0.47%	-2.33%	-2.11%
COc1c(O)cc2oc(-c3ccc(O)c(O)c3)cc(=O)c2c1O	16.2% (active)	-81.9%	89.6% (active)
Cc1ccc(-c2nn(-c3ccccc3)cc2/C=C2\SC(=S)N(CCCCCC(=O)O)C2=O)o1	97.9% (active)	-492%	41.5% (active)
Cc1cc(C(=O)NN=C/C=C/c2ccco2)n[nH]1	10.3% (active)	-36.8%	6.81%
COc1ccc(Cn2cc(CN3CCS(=O)(=O)N(Cc4ccc(-c5cccc(Cl)c5)cc4)C(C)C3=O)nn2)cc1 (stereo unspecified)	-2.68%	13.6%	-1.87%
CCn1nc(C)c(CN2CCN(Cc3ccc(OC)c(C)c3C)C(CCO)C2)c1C (stereo unspecified)	-0.07%	0.39%	-3.09%
CSc1nc(N)c(C#N)c(-c2ccccc2Cl)c1C#N	-0.67%	3.41%	0.36%
Cc1ccc(C(=O)NC(=S)Nc2ccc3[nH]c(=O)[nH]c3c2)cc1C	-3.75%	19%	14.8% (active)
NC1=NN(c2cccc(C(=O)O)c2)C(=O)C1	12.3% (active)	-62%	-2.77%
COc1cc(NC(=O)COC(=O)c2ccc([N+](=O)[O-])s2)cc(OC)c1OC	-0.28%	1.01%	51.5% (active)
Oc1cc(O)c2c(c1)OC(c1ccc(O)c(O)c1)C(O)C2 (stereo unspecified)	10.4% (active)	-52.5%	-0.79%
CC1(C(=O)NS(=O)(=O)c2ccccc2)CCN1C(=O)Cc1ccc(-c2ccccc2)cc1 (stereo unspecified)	-0.39%	2.02%	1.27%
NC(=O)c1ccccc1NC(=O)c1ccccc1F	1.09%	-4.33%	-4.54%
CCOC(=O)c1ccc(NC(=O)CSc2ncccn2)cc1	-0.25%	1.28%	-6.96%
O=C(O)c1ccc(NN=CC2=C(N3CCOCC3)/C(=C/c3ccccc3)CC2)cc1	3.07%	-10.9%	16.6% (active)
CCOC(=O)/C(C#N)=C\c1c(C)cc(C)c(COC(C)=O)c1C	0.2%	-1.03%	3.21%
